Assay results as given in the supplement of paper PMC7695840.
Where a name gives a salt, the structure may show the parent alone.

Assays:
[1] = system: Staphylococcus aureus MW2 delta-mecA (mecA-); assay: normalized GFP fluorescence (growth of mecA- strain) (fraction of control range); higher = more growth of mecA- strain; conditions: compound concentration: 150 uM; cefoxitin: subinhibitory; fluorescent label: GFP
Procedure, shortened: (§1)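 S. aureus MW2 cells, pre-induced, were used as a 1:1 mix of a DsRed strain carrying the gene and a GFP strain lacking it, in LB with a subinhibitory antibiotic dose set each day. At 5 µL/well they were placed onto 150 μM compound (1.5% DMSO) in 1536-well plates, one replicate, and kept unshaken for 20 h at 37 °C, 90% humidity. After DsRed (540/590) and GFP (485/520) reads scaled per plate to single-strain control medians, plates with high untreated ratios and rows with DsRed/GFP >10 were excluded.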

[2] = system: Staphylococcus aureus MW2 (mecA+); assay: normalized DsRed fluorescence (growth of mecA+ strain) (fraction of control range); higher = more growth of mecA+ strain; conditions: compound concentration: 150 uM; cefoxitin: subinhibitory; fluorescent label: DsRed
Procedure, shortened: as §1

Compound	normalized GFP fluorescence [1]	normalized DsRed fluorescence [2]
C[C@]12CCC(=O)C=C1CC[C@@H]1[C@@H]2[C@@H](O)C[C@@]2(C)[C@H]1CC[C@]2(O)C(=O)CO	0.268	0.562
NS(=O)(=O)c1cc2c(cc1Cl)NC(C(Cl)Cl)NS2(=O)=O (stereo unspecified)	0.381	0.814
Clc1ccc2nsnc2c1NC1=NCCN1 [Tizanidine HCl]	0.539	0.515
CCCS(=O)(=O)Nc1ccc(F)c(C(=O)c2c[nH]c3ncc(-c4ccc(Cl)cc4)cc23)c1F [Vemurafenib (PLX4032)]	0.416	0.489
O=C(OOC(=O)c1ccccc1)c1ccccc1	0.437	0.519
CCCCOc1ccc(C(=O)CCN2CCCCC2)cc1	0.00391	0.36
CCN(C(=O)c1c(O)c2c(Cl)cccc2n(C)c1=O)c1ccccc1	0.0925	0.805
COc1nc(N)nc2c1ncn2[C@@H]1O[C@H](CO)[C@@H](O)[C@@H]1O [Nelarabine (Arranon)]	0.298	0.855
Nc1ccn(C[C@@H](CO)OCP(=O)(O)O)c(=O)n1 [Cidofovir (Vistide)]	0.408	0.568
CC1=C(C(=O)O)N2C(=O)[C@@H](NC(=O)[C@H](N)c3ccccc3)[C@H]2SC1	0.18	1.02
CCCN1CCCC[C@H]1C(=O)Nc1c(C)cccc1C [Ropivacaine HCl]	0.242	1.01
OCCN1CCN(CCCN2c3ccccc3Sc3ccc(C(F)(F)F)cc32)CC1	0.0603	1.68
OCCOCCN1CCN(C2=Nc3ccccc3Sc3ccccc32)CC1 [Quetiapine fumarate (Seroquel)]	0.0887	1.15
